Assay [1] can be described thus: small molecules captured by biotinylated probe aFSTL3 – biochemical, small-molecule microarray, fluorescence 635/667, stem cell growth factor project, primary screen (AID 1064).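 Also: measures binding of the biotinylated anti-FSTL3 antibody to printed compounds.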 The settings on record: higher = more signal.
The nature of assay [2]: binders from COS7 lysate, DM2A8 probe, primary screen, torsin A project, cell lysate, small-molecule microarray, fluorescence 635/667 (AID 1065). The settings on record: higher = more signal, COS7 lysate expressing mutant human TOR1A.
Assay [3] can be described thus: small molecules captured by biotinylated probe aFGF2 – biochemical, small-molecule microarray, fluorescence 635/667, stem cell growth factor project, primary screen (AID 1067).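 Also: measures binding of biotinylated aFGF2 protein to printed compounds on slides; z-score merges feature fluorescence and signal-to-noise across triplicate slides.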 The conditions noted are these: higher = more signal.
Assay [4] is described as follows: small molecules captured by biotinylated probe aFGF10 – biochemical, small-molecule microarray, fluorescence 635/667, stem cell growth factor project, primary screen (AID 1071).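 Also: score merges 667 nm spot intensity and signal to noise from triplicate slides.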 The conditions noted are these: higher = more signal.
Assay [5] has as its target Neurogenic locus notch homolog protein 2 (Homo sapiens) (UniProt Q04721). Put plainly: small molecules binding Notch2 protein – biochemical, small-molecule microarray, 635 nm fluorescence, stem cell growth factors, primary screen (AID 1073). The settings on record: higher = more signal.
Assay [6] concerns the target Pro-neuregulin-1, membrane-bound isoform (Homo sapiens) (UniProt Q02297). As to the kind of experiment: small molecules binding neuregulin-1 protein – biochemical, small-molecule microarray, fluorescence 635/667, psychiatric disease protein project, primary screen (AID 1075).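 Also: score combines 667 nm spot fluorescence with signal to noise.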 The conditions noted are these: NRG1 binding, 635 nm fluorescence, higher = more signal.
In assay [7] the test system is Neuregulin-1 EGF-like domain. As to the kind of experiment: small molecules binding NRG1 EGF domain – biochemical, small-molecule microarray, 635 nm fluorescence, primary screen (AID 1081).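 Also: binding of the protein to compounds printed on small-molecule microarray slides.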 The conditions noted are these: higher = more signal.
Assay [8] in a line: FRG1 expression reporter modulators in myotubes – cell-based, C2C12 myotubes, firefly/Renilla luciferase, luminescence, FRG1 inhibition for FSHD, primary screen (AID 1084). The settings on record: FRG1 promoter luciferase, higher = more signal, called active from +8 up or from −8 down.
Assay [9] is described as follows: small molecules captured by biotinylated probe aFST – biochemical, small-molecule microarray, fluorescence 635/667, stem cell growth factor project, primary screen (AID 1086).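 Also: score merges 667 nm fluorescence with signal-to-noise of each printed compound spot.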 The settings on record: higher = more signal.
Assay [10] is described as follows: binders of probe aHhip on microarray, primary screen, stem cell growth factor project, biochemical, small-molecule microarray, fluorescence 635/667 (AID 1087).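 Also: score merges spot fluorescence at 667nm with spot signal to noise ratio.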 The conditions noted are these: higher = more signal.
Assay [11] relates to PRMT1 (protein arginine N-methyltransferase 1). As to the kind of experiment: small molecules binding arginine methyltransferase PRMT1 – biochemical, small-molecule microarray, 635 nm fluorescence, primary screen (AID 1088).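 Also: binding of Prmt1 protein to compounds spotted on small-molecule microarray slides.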 The conditions noted are these: higher = more signal.
Assay [12] can be described thus: growth effects on S. cerevisiae YJM789 – YJM789 clinical isolate, OD600, 24 h, basal, primary screen (AID 1089).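 Also: growth of clinical yeast isolate S. cerevisiae YJM 789 seeded 1000 cells per well; test concentration not given here.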 The conditions noted are these: higher = more signal, called active from +8 up or from −8 down.
Assay [13] is described as follows: S. pombe growth modifiers, basal conditions – strain 972, OD600, 24 h, no modulator, primary screen (AID 1090).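 Also: basal condition with compound alone and no growth modifier present; test concentration not given here.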 The settings on record: S. pombe 972 growth, higher = more signal, called active from +8 up or from −8 down.
The nature of assay [14]: budding yeast growth modifiers under rapamycin – strain BY4716, OD600, 96 h, primary screen (AID 1091). Also: test concentration not given here. The settings on record: S. cerevisiae BY4716 + rapamycin, higher = more signal, called active from +8 up or from −8 down.
The target of assay [15] is Torsin-1A-interacting protein 2 (Homo sapiens) (UniProt Q8NFQ8). Put plainly: small molecules binding lysate-expressed LULL1 – cell lysate, human LULL1 lysate, 635/667 nm fluorescence, primary screen (AID 1092).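 Also: probe is lysate of COS7 cells overexpressing human LULL1; score merges per-feature 667 nm fluorescence with signal-to-noise.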 The settings on record: small-molecule microarray, hLULL1 lysate binding, 635 nm fluorescence; higher = more signal.
A short description of assay [16]: optical density change of DRC41 E. coli – strain DRC41, OD650, 24 h, E. coli filamentation project, primary screen (AID 1093).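 Also: MC1000 strain lacking acrAB efflux and sulA so SOS filamentation is blocked; test concentration not given here.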 The conditions noted are these: E. coli DRC41 growth, higher = more signal, called active from +8 up or from −8 down.
Assay [17] in a line: probe aLefty2 binding to arrayed compounds – biochemical, biotinylated probe, 635/667 nm fluorescence, primary screen (AID 1094).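 Also: score merges spot fluorescence near 667 nm with spot signal-to-noise ratio.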 The settings on record: small-molecule microarray, higher = more signal.
In assay [18] the test system is Noggin (protein binding on small-molecule microarray). Put plainly: small molecules binding Noggin protein – biochemical, 635/667 nm fluorescence, primary screen (AID 1095).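 Also: score merges 667 nm feature fluorescence with signal to noise over triplicate slides.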 The settings on record: 635 nm fluorescence, higher = more signal.
In assay [19] the target is Neurogenic locus notch homolog protein 3 (Homo sapiens) (UniProt Q9UM47). Put plainly: small molecules binding NOTCH3 protein – biochemical, 635/667 nm fluorescence, primary screen (AID 1096). The settings on record: small-molecule microarray, 635 nm fluorescence, higher = more signal.
The nature of assay [20]: probe aEGFR binding to arrayed compounds – biochemical, biotinylated probe, 635/667 nm fluorescence, primary screen (AID 1097).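 Also: probe is a biotinylated anti-EGFR antibody binding compounds printed on slides; score combines fluorescence near 667 nm and signal to noise of each spot.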 The settings on record: small-molecule microarray, higher = more signal.

“And” between values parts separate entries of the source, which are not always exact repeats. Equal values may be shown once. The source made the active and inactive calls.

Sequence of Neurogenic locus notch homolog protein 3 (Homo sapiens) (Q9UM47 whole entry, looked up): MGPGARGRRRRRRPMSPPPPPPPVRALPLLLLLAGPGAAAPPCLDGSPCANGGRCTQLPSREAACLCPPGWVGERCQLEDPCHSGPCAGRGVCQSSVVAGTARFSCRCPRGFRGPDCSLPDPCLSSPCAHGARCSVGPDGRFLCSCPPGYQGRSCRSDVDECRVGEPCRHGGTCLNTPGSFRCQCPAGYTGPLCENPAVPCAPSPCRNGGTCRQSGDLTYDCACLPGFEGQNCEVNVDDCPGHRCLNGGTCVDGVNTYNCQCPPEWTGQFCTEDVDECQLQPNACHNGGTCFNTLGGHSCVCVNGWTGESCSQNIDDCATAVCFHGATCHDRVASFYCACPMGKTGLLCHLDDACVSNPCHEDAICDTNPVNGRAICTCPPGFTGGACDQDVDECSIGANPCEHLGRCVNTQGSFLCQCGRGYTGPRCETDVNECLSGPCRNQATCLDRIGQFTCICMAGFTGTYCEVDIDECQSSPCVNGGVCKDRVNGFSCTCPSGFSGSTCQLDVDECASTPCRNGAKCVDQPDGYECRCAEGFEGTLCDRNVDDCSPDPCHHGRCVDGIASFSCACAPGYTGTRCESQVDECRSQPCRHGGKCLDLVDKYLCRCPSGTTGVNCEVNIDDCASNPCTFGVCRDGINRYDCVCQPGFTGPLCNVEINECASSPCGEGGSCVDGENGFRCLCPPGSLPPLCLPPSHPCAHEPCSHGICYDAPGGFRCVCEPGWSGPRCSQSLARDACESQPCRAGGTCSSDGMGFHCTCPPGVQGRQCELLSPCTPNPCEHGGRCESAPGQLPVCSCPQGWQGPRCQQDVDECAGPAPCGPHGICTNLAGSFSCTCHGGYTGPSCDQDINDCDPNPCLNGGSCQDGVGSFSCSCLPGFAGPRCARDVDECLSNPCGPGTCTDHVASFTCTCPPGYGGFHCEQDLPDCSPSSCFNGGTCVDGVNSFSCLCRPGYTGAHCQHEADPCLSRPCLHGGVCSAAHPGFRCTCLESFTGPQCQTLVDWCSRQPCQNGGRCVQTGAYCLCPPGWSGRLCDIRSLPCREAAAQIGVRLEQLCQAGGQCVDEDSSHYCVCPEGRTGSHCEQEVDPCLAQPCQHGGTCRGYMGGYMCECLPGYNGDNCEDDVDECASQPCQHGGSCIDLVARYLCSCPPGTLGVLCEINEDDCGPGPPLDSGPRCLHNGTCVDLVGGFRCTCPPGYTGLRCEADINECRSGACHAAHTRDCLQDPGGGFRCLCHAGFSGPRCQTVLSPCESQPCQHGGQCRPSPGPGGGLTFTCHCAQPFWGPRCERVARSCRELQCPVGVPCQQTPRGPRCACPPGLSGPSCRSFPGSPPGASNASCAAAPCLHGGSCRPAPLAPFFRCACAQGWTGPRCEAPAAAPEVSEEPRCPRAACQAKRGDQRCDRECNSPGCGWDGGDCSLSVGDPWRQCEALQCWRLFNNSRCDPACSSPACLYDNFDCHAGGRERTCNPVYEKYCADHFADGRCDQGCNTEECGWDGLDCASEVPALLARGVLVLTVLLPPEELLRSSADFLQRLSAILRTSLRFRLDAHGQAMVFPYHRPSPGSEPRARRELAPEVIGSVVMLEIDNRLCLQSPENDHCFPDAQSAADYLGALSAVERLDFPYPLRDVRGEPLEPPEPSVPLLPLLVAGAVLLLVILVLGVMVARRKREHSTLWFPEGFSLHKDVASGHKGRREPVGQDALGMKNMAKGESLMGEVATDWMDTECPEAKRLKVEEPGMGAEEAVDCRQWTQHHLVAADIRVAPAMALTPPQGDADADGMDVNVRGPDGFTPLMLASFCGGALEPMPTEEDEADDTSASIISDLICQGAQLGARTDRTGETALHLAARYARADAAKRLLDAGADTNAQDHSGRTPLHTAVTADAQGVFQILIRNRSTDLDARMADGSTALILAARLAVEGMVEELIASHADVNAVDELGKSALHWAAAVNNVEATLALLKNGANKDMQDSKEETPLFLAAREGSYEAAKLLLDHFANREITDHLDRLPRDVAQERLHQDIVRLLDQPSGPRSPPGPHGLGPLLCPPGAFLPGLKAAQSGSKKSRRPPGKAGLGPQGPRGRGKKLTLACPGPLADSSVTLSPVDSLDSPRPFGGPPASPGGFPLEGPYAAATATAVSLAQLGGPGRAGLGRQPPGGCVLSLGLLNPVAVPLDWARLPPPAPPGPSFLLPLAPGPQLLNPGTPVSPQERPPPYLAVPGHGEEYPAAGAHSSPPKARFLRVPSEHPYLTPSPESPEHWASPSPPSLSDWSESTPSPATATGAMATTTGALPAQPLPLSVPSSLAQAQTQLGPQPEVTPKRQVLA
Sequence of Pro-neuregulin-1, membrane-bound isoform (Homo sapiens) (Q02297 whole entry, looked up, the tested form may be a part, canonical isoform): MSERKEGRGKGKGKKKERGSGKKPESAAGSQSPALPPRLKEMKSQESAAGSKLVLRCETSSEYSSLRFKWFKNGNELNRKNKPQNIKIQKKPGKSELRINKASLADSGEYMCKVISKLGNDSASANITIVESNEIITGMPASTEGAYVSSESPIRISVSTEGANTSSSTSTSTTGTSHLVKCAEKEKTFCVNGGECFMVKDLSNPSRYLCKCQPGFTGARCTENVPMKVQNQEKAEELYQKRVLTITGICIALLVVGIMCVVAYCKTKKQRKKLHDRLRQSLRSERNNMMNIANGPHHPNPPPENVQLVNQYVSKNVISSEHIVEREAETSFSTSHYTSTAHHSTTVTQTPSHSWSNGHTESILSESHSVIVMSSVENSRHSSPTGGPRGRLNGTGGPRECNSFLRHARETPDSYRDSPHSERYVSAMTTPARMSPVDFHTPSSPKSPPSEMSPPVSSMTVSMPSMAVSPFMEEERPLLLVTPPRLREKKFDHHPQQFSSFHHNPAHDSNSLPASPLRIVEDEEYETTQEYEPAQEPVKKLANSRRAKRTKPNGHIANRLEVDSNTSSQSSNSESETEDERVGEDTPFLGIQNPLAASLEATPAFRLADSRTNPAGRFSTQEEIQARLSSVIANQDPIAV
Sequence of Torsin-1A-interacting protein 2 (Homo sapiens) (Q8NFQ8 whole entry, looked up): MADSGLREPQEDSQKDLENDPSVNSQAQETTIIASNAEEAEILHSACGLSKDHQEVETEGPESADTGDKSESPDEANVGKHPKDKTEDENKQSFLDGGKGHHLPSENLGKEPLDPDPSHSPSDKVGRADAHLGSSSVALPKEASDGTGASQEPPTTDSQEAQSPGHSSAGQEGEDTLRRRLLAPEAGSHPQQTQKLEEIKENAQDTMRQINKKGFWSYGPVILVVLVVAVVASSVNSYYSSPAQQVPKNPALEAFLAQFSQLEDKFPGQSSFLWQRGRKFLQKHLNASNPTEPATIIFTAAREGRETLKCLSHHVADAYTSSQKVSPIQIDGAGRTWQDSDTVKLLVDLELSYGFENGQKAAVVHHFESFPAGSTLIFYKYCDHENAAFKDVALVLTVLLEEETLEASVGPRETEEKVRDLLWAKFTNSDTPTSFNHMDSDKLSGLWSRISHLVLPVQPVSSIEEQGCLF

On to `CC(C)C(=O)N[C@@H]1CCCN1C(=O)C=Cc1ccccc1`, for which the composite z-score in assay [1] was -0.46; in assay [2], 0.323; in assay [3], -0.0781; in assay [4] it was 0.405; in assay [5] it was 0.99; in assay [6], 0.208. The composite z-score in assay [7] was 1.07; in assay [9] it was 0.125; in [10], -0.0994; in assay [11], 0.731; in assay [15], 0.783; in assay [17], -0.14. Further, the composite z-score in [18] amounted to 0.783; in assay [19], 0.786; in assay [20], 0.0289. The z-score is -0.416 (inactive) in assay [8]; -0.91 (inactive) in assay [12]; -0.0986 (inactive) in assay [13]; -0.307 (inactive) in assay [14]; 1.03 (inactive) in assay [16].
As to `CCCNC(=O)OC[C@H]1O[C@H](CCON=C(C)CCC(=O)OC[C@H]2O[C@H](C#Cc3ccccc3)C=C[C@@H]2Oc2ccc(C)cc2)C=C[C@@H]1Oc1ccc(OC)cc1`, the composite z-score in assay [1] was 0.0836; in assay [2], -0.115; in [3], -0.124; in assay [4], -0.187; in assay [5], -0.0132; in [6], -0.21. In addition, the composite z-score is -0.861 in assay [7]; -0.244 in assay [9]; 1.27 in [10]; -0.164 in assay [11]; -0.575 in [15]; -0.251 in assay [17]. Further, the figures for the composite z-score in [18], in assay [19] and in assay [20] were -0.346, -0.574 and -0.12, respectively. Further, the z-score in [8] is 0.751 (inactive); in assay [12] it was -0.142 (inactive); in assay [13], -0.0152 (inactive); in [14], 0.794 (inactive); in [16], 0.165 (inactive).
Turning to `CCOC(=O)[C@H](CC(C)C)NC(=O)CCC1CC(OC(=O)NCc2cccc3ccccc23)CC2(CCCC(COC(=O)NCc3ccccc3)O2)O1` (stereo not given in full), the composite z-score in assay [1] was -0.289; in assay [2], -0.0297; in [3] it was -0.116; in [4] it was 0.129; in [5], -0.362; in [6], -0.421. For the same compound, the composite z-score in assay [7] was -0.0852; in assay [9] it was -0.0955; in assay [10], -0.143; in [11], -0.0282; in [15], -0.393; in [17], -0.221. In addition, the composite z-score in assay [18] was 0.306; in assay [19] it was 0.156; in assay [20], -0.182. Besides, the z-score in [8] was 2.99 (inactive); in [12], -1.11 (inactive); in [13], -0.0838 (inactive); in assay [14], -0.395 (inactive); in assay [16] it was -0.548 (inactive).
For `C[C@@H]1CC[C@H]2C(=O)NC[C@@H](O)CN2[C@H]1c1ccc(Br)cc1`, the composite z-score is -0.194 and -0.181 in assay [1]; 0.332 and 0.0997 in assay [2]; -0.116 and -0.134 in [3]; 0.23 and 0.0389 in [4]; -0.556 and -0.244 in assay [5]; 0.229 and -0.138 in assay [6]. Also, the composite z-score is 0.693 and 0.72 in [7]; -0.304 and 0.127 in assay [9]; -0.3 and -0.134 in assay [10]; -0.0838 and -0.473 in [11]; 0.759 and -0.129 in assay [15]; -0.136 and -0.253 in assay [17]. Further, the composite z-score was 0.561 and -0.0536 in assay [18]; -0.0857 and -0.344 in assay [19]; -0.171 and -0.0356 in assay [20]. The z-score in assay [8] was 0.674 (inactive) and -0.078 (inactive); in [12] it was -0.77 (inactive) and 0.443 (inactive); in assay [13], -0.0565 (inactive) and -0.0682 (inactive); in assay [14], -0.451 (inactive) and 0.389 (inactive); in assay [16] it was 0.0565 (inactive) and 0.377 (inactive).

Source of the values: PubChem BioAssay.
